Pf Dd2 inh – inhibitors of Plasmodium falciparum Dd2 growth; P. falciparum Dd2 growth, SYBR Green, 72 h; Potency, µM (highest dose often 28.9 µM), inactives show top-dose activity, negative = inhibition, most hits filed as inhibitors; 120,000 tested, 4.3% active; AID 1347417; active = well fitted inhibition curve with a large enough effect;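 note: plate controls were DMSO vehicle for no effect and reference drug for full effect; nearly all actives have a fitted effect of over 65% in size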
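Infected erythrocytes (Dd2, 0.3% parasitemia, 2.5% hematocrit final) are added to compound in RPMI-1640/Albumax II medium, grown 72 h at 37C in low oxygen, then lysed with saponin/Triton-X containing SYBR Green and read by fluorescence.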
* hit, by the source's call; i = inactive; [ ] = remark or other dose. This is one part of a sample in which hits are shown more often than they occur. Potency is the fitted concentration of half-maximal effect.

SMILES | Pf Dd2 inh
CC(c1ccc(-c2ccc(=O)n(C)n2)cc1)N1CCCCC1 (stereo not given) | 16%
CCc1nn(-c2ccc(OC)cc2)c(Oc2ccccc2F)c1CCC(=O)N(CC)CC | i
CCN(CCCNC(=O)c1cc2c(=O)[nH]c3ccc(C)cc3c2s1)Cc1ccccc1 | 7.9µM*
COc1ccccc1-n1cc(C(=O)NC(Cc2ccco2)C(=O)O)cn1 (stereo not given) | -9%
CN1C(=O)c2cccn2CC1CNS(=O)(=O)c1ccc(F)cc1 (stereo not given) | 5%
NC(=O)CNC(=O)C1=C[C@@H](NC(=O)Nc2ccccc2Br)[C@@H](O)[C@H](O)C1 | -5%[44.1 µM]
CC(C)OCCCNC(=O)C1Cn2cccc2C(=O)N1Cc1ccccc1 (stereo not given) | 9%
Cc1cc(C)nc(SCc2ccc(C(=O)N3CC[C@@](C)(O)[C@@H](O)C3)o2)n1 | i
Cc1ccc(-c2cc(N3CCCN(C(=O)c4ccc(N(C)C)cc4)CC3)n[nH]2)cc1C | -21%
CCN1C(=O)CCc2cc(NC(=O)c3cccc(C#N)c3)ccc21 | -4%
CNC(=O)Nc1ccc(C)n(CC(=O)N2CCN(c3cccc(Cl)c3)CC2)c1=O | i
CCc1ccc(CSc2nc(-c3ccccc3OC)nc3c2Cc2c(CO)cnc(C)c2O3)cc1 | 3.2µM*
COC[C@H]1CCCN1Cc1nc(C2(O)CCN(C)CC2)cs1 | -18%[44.1 µM]
O=C(Nc1cccc(Cl)c1)N1CCOC(CN(CC2CC2)C(=O)c2cccc(F)c2)C1 (stereo not given) | 4.5µM*
Cc1cc2nc(CO[C@H]3CN(Cc4ccccc4F)C[C@H]3F)[nH]c2cc1C | i
O=C(c1ccccc1F)N1CCC2(CC1)C(=NC1CCCC1)NC(=O)N2c1cc(F)cc(F)c1 | -5%
Cc1noc(C)c1-c1cc(-c2cccc(N[S+](C)(=O)[O-])c2)cn2cncc12 | i
Cn1nccc1CN1CCCC2(CN[S+](=O)([O-])c3ccccc3N2)C1 (stereo not given) | -11%
COC[C@H]1C[C@@H](NC(=O)c2ccc(OC)cc2)[C@H](O)[C@@H]1O | 7%[44.1 µM]
CCOc1ccc(-c2cn3c(n2)sc2cc(C(=O)NCCCN4CCCCC4)ccc23)cc1 | 2.5µM*
CCCCN1CC(Oc2ccccc2C(=O)NC2CC2)C1 | -19%
COc1cccc(CCC2CCCN(C3CCN(Cc4cccnc4)CC3)C2)c1 (stereo not given) | 8.9µM*
CCC1=C(C(=O)OC)C(c2ccc(C)cc2C)N2C(CC(=O)NCC3CCCO3)=CSC2=N1 (stereo not given) | -20%
OCC1(CCCc2ccccc2)CCN(Cc2cccn2-c2nccs2)CC1 | 10µM*
CCOc1ccc2c(n1)CCN(C(=O)Cc1c(C)noc1C)C2 | i
SMILES | Pf Dd2 inh
CSc1cccc(NC(=O)Nc2cccc(-c3ccc(N4CCCC4)nn3)c2)c1 | 0%
O=C1CCC2(CNC(=O)c3cnccn3)CCCC=C2N1 (stereo not given) | 1%
Cn1cnc2ccc(-c3cccc(C(F)(F)F)c3)nc2c1=O | 4.5µM*
NCc1ccccc1-c1cnc2ccccc2c1 | 10µM*
Cc1ccc(C2NC(=O)N(CC(=O)Nc3ccc(Br)c(C)c3)C3=C2C(=O)OC3)cc1 (stereo not given) | i
COCc1cn(C[C@H]2C[C@@H](NCc3nccn3C)[C@H](O)[C@@H]2O)nn1 | 17%
CCOc1cc(-c2cc(C(=O)O)c3c(-c4ccccc4)[nH]nc3n2)ccc1O | -3%
CN1CCc2c(sc(NC(=O)CSc3ccccc3)c2-c2nc3ccccc3s2)C1 | 11µM*
COc1ccc(-c2nc(C3CC(=O)N(C4CCCCC4)C3)no2)cc1 (stereo not given) | 61%
COc1ccc(CCNC(=O)c2cc3c(=O)[nH]c(C)cn3n2)cc1OC | i
CN(Cc1ccccc1)C(=O)CCNc1c(-c2cccc(F)c2)nc2cnccn12 | -8%
Cc1cc(=O)n(CC(=O)Nc2cccc(C(C)C)c2)c(N2CCOCC2)n1 | i
O=C(Nc1cccc(-n2cccn2)c1)C1CCCN1C(=O)c1ccoc1 (stereo not given) | -11%
CN1C(=O)CCC2(CNC(=O)c3ccnn3C)CCC=C12 (stereo not given) | 2%
CC(C)c1ccc(C2Sc3ccccc3NC3=C2C(=O)c2ccccc23)cc1 (stereo not given) | 3.5µM*
COc1cccc(CN2CCNc3cnc(Nc4ccccc4)cc3C2)c1 | i
Brc1ccc(-c2nc3ccccn3c2Nc2ccc3c(c2)OCCO3)o1 | 13µM*
Cc1cc(Cn2cc3c4c(cccc42)[C@H](CC(C)C)N[C@H](C(=O)NC2CCC2)C3)no1 | -24%[44.1 µM]
CN(Cc1ccc(C(F)(F)F)cc1)Cc1cccc(C(F)(F)F)c1 | 10%
Cc1cc(CNC(=O)[C@@H]2CCC[C@@H](NC(=O)C3CCCC3)CN(C)C(=O)C2)no1 | -14%[44.1 µM]
CC(=O)N1CCCN(S(=O)(=O)c2ccccc2)CCC(=O)NCC1 | -12%
CN1C(=O)c2ccccc2Sc2ccc(NC(=O)NCc3ccc(Cl)cc3)cc21 | -27%
CCn1ncc(N2CCC(NC(=O)C(C)(C)C)CC2)cc1=O | 1%
O=S(=O)(c1ccccc1)c1nnn2c1nc(NC1CC1)c1ccccc12 | -9%
Cc1ccc(-c2cn3c(n2)CO[C@@H](CNCc2ccc(Cl)cc2)C3)cc1 | i
SMILES | Pf Dd2 inh
CCn1c(CN2CCOCC2)nc2cc(NC(=O)c3ccc([N+](=O)[O-])cc3)ccc21 | -2%
Fc1ccc(Nc2cc3c(cn2)CN(Cc2ccncc2)CCN3)cc1Cl | 7.1µM*
O=C(Cn1c(-c2cccs2)cc2cc(F)ccc21)NCCCN1CCN(c2ccccc2F)CC1 | 8.9µM*
Cc1ncsc1CN1CCCCCNC(=O)[C@@H]2CCC[C@@H]21 | i
Cc1cccc(CC(=O)N2CCCN(c3cc(-c4ccc(Br)cc4)[nH]n3)CC2)c1 | i
Cc1cc(C)c2nc(N(Cc3cccnc3)C(=O)c3cccs3)sc2c1 | 10µM*
Cc1cccc(CN2CCC3(CC2)CCN(Cc2cccc(O)c2)CC3CO)n1 (stereo not given) | 8%
CN1CCCn2nc(C(=O)N(C)Cc3cc(-c4cccs4)n[nH]3)cc2C1 | -4%
O=C1CCN(Cc2ccncc2)CCCC(c2nc(-c3cccnc3)no2)CCN1 (stereo not given) | -15%
O=C(Nc1ccccc1)N1CCC(Oc2ccccc2-c2nc(-c3ccccc3)no2)C1 (stereo not given) | -5%
Nc1nccc(N2CCN(Cc3ccccc3F)C(CCO)C2)n1 (stereo not given) | -11%
CN1CCCN(C[C@@H]2CN(C(=O)c3ccnc4ccccc34)C[C@@H]2CO)CC1 | -7%
CCOc1ccc(C(=O)N2CCC3(CC2)CC(O)CCO3)cc1 (stereo not given) | -8%
CC1CCCN1C(=O)c1cc(-c2cnn(C(C)C)c2)nc2cc(F)ccc12 (stereo not given) | -15%
CN1CC2(CCCN(C(=O)c3conc3-c3ccccc3)CC2)OC1=O (stereo not given) | -1%
CC(C)(C)OC(=O)N1CCC(c2c(C(=O)N3CCN(c4ncccn4)CC3)cnn2-c2ccccc2)CC1 | -2%
CCOC(=O)c1ccc(N2C(=O)c3n[nH]c(-c4ccco4)c3C2c2ccc(O)c(OCC)c2)cc1 (stereo not given) | i
CCNC(=O)c1cccnc1OC1CCN(C(=O)c2cccc(Cl)c2)C1 (stereo not given) | 17%

High-throughput results: PubChem, National Center for Advancing Translational Sciences (NCATS)
